From PubChem BioAssay (NCATS)
Results filed as inconclusive are left out. Unmarked numbers belong to inactive results. Activity calls are given as the source filed them. The call rests on the fitted dose curve; in most records, active means well fitted curve in the direction sought with a large enough effect; inconclusive means small, poorly fitted or top-dose-only effect, or another doubt; inactive means no such curve, though single readings can be large; an effect the other way counts as inactive or inconclusive.

test system: not listed separately; assay: Primary qHTS for inhibitors of La Crosse Virus (LACV) - induced cell death in SH-SY5Y cells (AID 1508616); conditions: SH-SY5Y LACV cytopathicity rescue, ATP luminescence, 6 d; series mostly up to 4.29 µM; activity change: at the top concentration;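 further: top concentration of the series differs between compounds; 0% = infected DMSO wells and 100% = uninfected DMSO wells; higher means more rescue of cells from virus-induced death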
Summary of the method: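 Protection against LACV-induced cell death is scored in SH-SY5Y cells exposed to compounds and virus (0.01 MOI) for 6 days. Data normalized to virus-infected DMSO wells and virus-free DMSO wells.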

SMILES	activity change	Potency
Cc1ccc2c(c1)C1CN(C)CCC1N2 (stereo unspecified)	6.24% [at 1.78 µM]	
C[C@]12CCC(=O)C(O)=C1CC[C@@H]1[C@@H]2CC[C@]2(C)C(=O)CC[C@@H]12		inactive
NCCc1cc(O)c(O)cc1O	-4.13%	

molecular target: Calcium and integrin-binding protein 1 (Homo sapiens) (UniProt Q99828); assay: Validation qHTS for Identification of Calcium Integrin Binding protein 1 (CIB1) Competitor (AID 1508618); conditions: CIB1-GST / FITC-alphaIIb peptide fluorescence polarization; series mostly up to 114 µM; activity change, negative = inhibition: at the top concentration; further: on the % scale 0 is the no-effect control and ±100 the full control effect
Sequence (Q99828 whole entry, looked up): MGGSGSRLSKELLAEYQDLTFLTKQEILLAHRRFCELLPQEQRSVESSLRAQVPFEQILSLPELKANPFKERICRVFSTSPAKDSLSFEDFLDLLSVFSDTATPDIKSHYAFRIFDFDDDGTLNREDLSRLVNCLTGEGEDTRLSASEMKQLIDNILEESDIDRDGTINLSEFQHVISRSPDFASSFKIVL
Summary of the method: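 CIB1-GST (1 uM final) incubated 15 min at room temperature with compounds (up to 114 uM), then FITC-labelled alphaIIb peptide (100 nM) added. FP read (Ex 480/Em 540) after 15 min, pH 7.4 buffer containing 5 mM CaCl2.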

SMILES	activity change, negative = inhibition
N#CC(C#N)=Cc1ccc(O)c(O)c1	14.3%
Cc1ccc(S(=O)(=O)N[C@@H](CCCCN)C(=O)CCl)cc1	-7.91%
CC(C)=CCOc1c2occc2cc2ccc(=O)oc12	0.866%
CCCN1CCC[C@@H]2Cc3nc(N)ncc3C[C@H]21	7.36%
CCC1(C2=NCCN2)Cc2ccccc2O1 (stereo unspecified)	-0.134%
c1ccc(C2CC2)c(OCC2=NCCN2)c1	9.51%
CC(=O)[C@H]1CC[C@H]2[C@@H]3CC[C@H]4C[C@H](O)CC[C@]4(C)[C@H]3C(=O)C[C@]12C	15%
CNCC(O)c1ccc(O)cc1 (stereo unspecified)	12.7%
